Active and inactive are the calls of the source. Rule for the calls: active = hit-call score of the fitted dose curve at least 0.9, where 1 is the maximum; inactive = score below 0.9.
experiment: ATG_GRE_CIS: Attagene CIS-FACTORIAL HepG2 Assay for human Glucocorticoid Response Elements (GRE) (AID 2282947); conditions: HepG2 GRE cis-reporter, Attagene multiplex mRNA; actives raise or lower the signal
Summary of the method: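 HepG2 cells transiently transfected with multiple cis-promoter reporter units measure endogenous TF activity; 24 h compound exposure. Reporter mRNA quantified by RT-PCR, FAM labelling, HpaI digestion and capillary electrophoresis; bidirectional fit vs DMSO baseline.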

SMILES	outcome
COCCCN	inactive
CC(=O)c1nccs1	inactive
O=C(O)c1nc(Cl)c(Cl)c(Cl)c1Cl	inactive
CC=CC(=O)O	inactive

experiment: ATG_ISRE_CIS: Attagene CIS-FACTORIAL HepG2 Assay for human Interferon Regulatory Factor 1 (IRF1) binding to an Interferon-Stimulated Response Element (ISRE) (AID 2282948); conditions: HepG2 ISRE cis-reporter (Attagene), mRNA transcription readout; actives raise or lower the signal
Summary of the method: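 Transiently transfected HepG2 cells carrying cis-element reporter units, dosed 24 hours. Reporter mRNA quantified by RT-PCR, fluorescent primer extension, HpaI digestion and capillary electrophoresis. Bidirectional fitting relative to DMSO.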

SMILES	outcome	AC50
CC1(C)S[C@@H]2[C@H](NC(=O)[C@H](N)c3ccccc3)C(=O)N2[C@H]1C(=O)O	inactive	
CCC(C)(CCC(C)C)C(=O)O (stereo not drawn)	inactive	
Cc1cc(C)c(S(=O)(=O)O)cc1N=Nc1cc(S(=O)(=O)O)c2ccccc2c1O	inactive	
CCCc1c(OCCCCc2nn[nH]n2)ccc(C(C)=O)c1O	inactive	
c1cc(N(CC2CO2)CC2CO2)ccc1Cc1ccc(N(CC2CO2)CC2CO2)cc1 (stereo not drawn)		21.7 µM (active)
CC1=NN(c2cc(Cl)c(S(=O)(=O)O)cc2Cl)C(=O)C1N=Nc1ccc(S(=O)(=O)O)cc1 (stereo not drawn)	inactive	
O=C(O)Cc1c[nH]c2ccccc12	inactive	
CCCCCCCCCCC1CO1 (stereo not drawn)	inactive	
NCc1ccccc1	inactive	
CCCCn1cc[n+](C)c1	inactive	
CC(C)n1c(/C=C/[C@@H](O)C[C@@H](O)CC(=O)O)c(-c2ccc(F)cc2)c2ccccc21	inactive	
CC1=C(CC=O)C(C)(C)CCC1	inactive	
Cc1cccnc1		164 µM (active)
C=C(C)C(=O)OCC1CCCO1 (stereo not drawn)	inactive	
OCCOCCOCCOCCOCCO	inactive	
CCCOCCC	inactive	
CN(C)CCC(c1ccc(Cl)cc1)c1ccccn1 (stereo not drawn)		125 µM (active)
CN(C)CCCN1c2ccccc2CCc2ccc(Cl)cc21	inactive	
CC/C=C\CC1=C(C)CCC1=O	inactive	
C[C@H]1C[C@H]2[C@@H]3CCC4=CC(=O)C=C[C@]4(C)[C@@]3(F)[C@@H](O)C[C@]2(C)[C@@]1(O)C(=O)CO	inactive	
COC(OC)C(C)c1ccccc1 (stereo not drawn)	inactive	
COCCCN	inactive	
CC1=CCCC(C)(C)C12CCC(C)O2 (stereo not drawn)	inactive	
COc1ccccc1OCC(O)CO (stereo not drawn)	inactive	
OCCN(CCO)c1cccc(Cl)c1	inactive	
O=C(O)c1nc(Cl)c(Cl)c(Cl)c1Cl	inactive	

experiment: ATG_M_32_CIS: Attagene CIS-FACTORIAL HepG2 Assay for M32 Transcription Factor (Internal Marker) (AID 2282949); conditions: HepG2 Attagene cis-factorial M32 reporter, mRNA; actives raise or lower the signal;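 note: background control marker of the multiplexed CIS panel rather than a real target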
Summary of the method: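 Following 24 h chemical exposure of HepG2 cells transiently expressing cis-promoter reporter constructs, reporter transcript levels were determined by RT-PCR with fluorescent labelling and capillary electrophoresis, then fitted bidirectionally against DMSO.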

SMILES	outcome
CC1(C)S[C@@H]2[C@H](NC(=O)[C@H](N)c3ccccc3)C(=O)N2[C@H]1C(=O)O	inactive
CCC(C)(CCC(C)C)C(=O)O (stereo not drawn)	inactive
Cc1cc(C)c(S(=O)(=O)O)cc1N=Nc1cc(S(=O)(=O)O)c2ccccc2c1O	inactive
CCCc1c(OCCCCc2nn[nH]n2)ccc(C(C)=O)c1O	inactive
Clc1ccccn1	inactive
c1cc(N(CC2CO2)CC2CO2)ccc1Cc1ccc(N(CC2CO2)CC2CO2)cc1 (stereo not drawn)	inactive
CCCCCCOC(=O)CCCCCCCC(=O)OCCCCCC	inactive
CC1=NN(c2cc(Cl)c(S(=O)(=O)O)cc2Cl)C(=O)C1N=Nc1ccc(S(=O)(=O)O)cc1 (stereo not drawn)	inactive
O=C(O)Cc1c[nH]c2ccccc12	inactive
CCCCCCCCCCC1CO1 (stereo not drawn)	inactive
NCc1ccccc1	inactive
O=[N+]([O-])c1ccc2nc[nH]c2c1	inactive
CCCCn1cc[n+](C)c1	inactive
CC(C)CC(=O)O	inactive
C[Si](C)(C)O[Si](C)(C)O[Si](C)(C)C	inactive
Cc1cc(O)cc(C)c1Cl	inactive
CC(C)n1c(/C=C/[C@@H](O)C[C@@H](O)CC(=O)O)c(-c2ccc(F)cc2)c2ccccc21	inactive
CC1=C(CC=O)C(C)(C)CCC1	inactive
CC(O)(P(=O)(O)O)P(=O)(O)O	inactive
Cc1cccnc1	inactive

SMILES	outcome
Cc1ccccc1S(N)(=O)=O	inactive
C=C(C)C(=O)OCC1CCCO1 (stereo not drawn)	inactive
OCCOCCOCCOCCOCCO	inactive
C1=CCC=C1	inactive
CC(C)CC(=O)CC(C)CC(C)C (stereo not drawn)	inactive
CCCOCCC	inactive
CN(C)CCC(c1ccc(Cl)cc1)c1ccccn1 (stereo not drawn)	inactive
CN(C)CCCN1c2ccccc2CCc2ccc(Cl)cc21	inactive
CC/C=C\CC1=C(C)CCC1=O	inactive
C[C@H]1C[C@H]2[C@@H]3CCC4=CC(=O)C=C[C@]4(C)[C@@]3(F)[C@@H](O)C[C@]2(C)[C@@]1(O)C(=O)CO	inactive
COC(OC)C(C)c1ccccc1 (stereo not drawn)	inactive
F[B-](F)(F)F	inactive
COCCCN	inactive
CC1=CCCC(C)(C)C12CCC(C)O2 (stereo not drawn)	inactive
CC(=O)c1nccs1	inactive
COc1ccccc1OCC(O)CO (stereo not drawn)	inactive
OCCN(CCO)c1cccc(Cl)c1	inactive
O=C(O)c1nc(Cl)c(Cl)c(Cl)c1Cl	inactive
CC=CC(=O)O	inactive

experiment: ATG_M_06_CIS: Attagene CIS-FACTORIAL HepG2 Assay for M06 Transcription Factor (Internal Marker) (AID 2282950); conditions: HepG2 Attagene CIS-FACTORIAL M06 internal marker reporter; actives raise or lower the signal
Summary of the method: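 Measured 24 h post-dosing in transiently transfected HepG2 cells, this internal-marker endpoint reports reporter mRNA via RT-PCR with fluorescent primer extension and capillary electrophoresis. DMSO served as negative control and baseline for bidirectional fitting.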

SMILES	outcome
CC1(C)S[C@@H]2[C@H](NC(=O)[C@H](N)c3ccccc3)C(=O)N2[C@H]1C(=O)O	inactive
CCC(C)(CCC(C)C)C(=O)O (stereo not drawn)	inactive
Cc1cc(C)c(S(=O)(=O)O)cc1N=Nc1cc(S(=O)(=O)O)c2ccccc2c1O	inactive
CCCc1c(OCCCCc2nn[nH]n2)ccc(C(C)=O)c1O	inactive
Clc1ccccn1	inactive
c1cc(N(CC2CO2)CC2CO2)ccc1Cc1ccc(N(CC2CO2)CC2CO2)cc1 (stereo not drawn)	inactive
CCCCCCOC(=O)CCCCCCCC(=O)OCCCCCC	inactive
CC1=NN(c2cc(Cl)c(S(=O)(=O)O)cc2Cl)C(=O)C1N=Nc1ccc(S(=O)(=O)O)cc1 (stereo not drawn)	inactive
O=C(O)Cc1c[nH]c2ccccc12	inactive
CCCCCCCCCCC1CO1 (stereo not drawn)	inactive
NCc1ccccc1	inactive
O=[N+]([O-])c1ccc2nc[nH]c2c1	inactive
CCCCn1cc[n+](C)c1	inactive
CC(C)CC(=O)O	inactive
C[Si](C)(C)O[Si](C)(C)O[Si](C)(C)C	inactive
Cc1cc(O)cc(C)c1Cl	inactive
CC(C)n1c(/C=C/[C@@H](O)C[C@@H](O)CC(=O)O)c(-c2ccc(F)cc2)c2ccccc21	inactive
CC1=C(CC=O)C(C)(C)CCC1	inactive
CC(O)(P(=O)(O)O)P(=O)(O)O	inactive
Cc1cccnc1	inactive

SMILES	outcome
Cc1ccccc1S(N)(=O)=O	inactive
C=C(C)C(=O)OCC1CCCO1 (stereo not drawn)	inactive
OCCOCCOCCOCCOCCO	inactive
C1=CCC=C1	inactive
CC(C)CC(=O)CC(C)CC(C)C (stereo not drawn)	inactive
CCCOCCC	inactive
CN(C)CCC(c1ccc(Cl)cc1)c1ccccn1 (stereo not drawn)	inactive
CN(C)CCCN1c2ccccc2CCc2ccc(Cl)cc21	inactive
CC/C=C\CC1=C(C)CCC1=O	inactive
C[C@H]1C[C@H]2[C@@H]3CCC4=CC(=O)C=C[C@]4(C)[C@@]3(F)[C@@H](O)C[C@]2(C)[C@@]1(O)C(=O)CO	inactive
COC(OC)C(C)c1ccccc1 (stereo not drawn)	inactive
F[B-](F)(F)F	inactive
COCCCN	inactive
CC1=CCCC(C)(C)C12CCC(C)O2 (stereo not drawn)	inactive
CC(=O)c1nccs1	inactive
COc1ccccc1OCC(O)CO (stereo not drawn)	inactive
OCCN(CCO)c1cccc(Cl)c1	inactive
O=C(O)c1nc(Cl)c(Cl)c(Cl)c1Cl	inactive
CC=CC(=O)O	inactive
